Binding signal data for 28 molecules are collected here from PMC9911399, “Two distinct binding modes provide the RNA-binding protein RbFox with extraordinary sequence specificity”.

The labels stand for the following.
B1: GAGCAUG (DNA:RNA)
RNA: GGGAGACCGGAAUUCAGAUUGUCCGAGCAUGUUAAAUCCCGUCGUAGCCACCA
DNA 1: CAATCTGAATTCCGGTCTCCC
DNA 2: TGGTGGCTACGACGGGATT
B2: GAGCAUC (DNA:RNA)
RNA: B1 RNA with G31C
DNA 1: CAATCTGAATTCCGGTCTCCC
DNA 2: TGGTGGCTACGACGGGATT
B3: GAGCACC (DNA:RNA)
RNA: B1 RNA with U30C, G31C
DNA 1: CAATCTGAATTCCGGTCTCCC
DNA 2: TGGTGGCTACGACGGGATT
B4: GAGCACG (DNA:RNA)
RNA: B1 RNA with U30C
DNA 1: CAATCTGAATTCCGGTCTCCC
DNA 2: TGGTGGCTACGACGGGATT
B5: GAGCAGA (DNA:RNA)
RNA: B1 RNA with U30G, G31A
DNA 1: CAATCTGAATTCCGGTCTCCC
DNA 2: TGGTGGCTACGACGGGATT
B6: GAGAGCA (DNA:RNA)
RNA: B1 RNA with C28A, A29G, U30C, G31A
DNA 1: CAATCTGAATTCCGGTCTCCC
DNA 2: TGGTGGCTACGACGGGATT
B7: UUGCUAA (DNA:RNA)
RNA: B1 RNA with G25U, A26U, A29U, U30A, G31A
DNA 1: CAATCTGAATTCCGGTCTCCC
DNA 2: TGGTGGCTACGACGGGATT
B8: CGACAAG (DNA:RNA)
RNA: B1 RNA with G25C, A26G, G27A, U30A
DNA 1: CAATCTGAATTCCGGTCTCCC
DNA 2: TGGTGGCTACGACGGGATT
B9: CCAUGCU (DNA:RNA)
RNA: GGGAGACCGGAAUUCAGAUUGUCCCCAUGCUUUAAAUCCCGUCGUAGCCACCA
DNA 1: CAATCTGAATTCCGGTCTCCC
DNA 2: TGGTGGCTACGACGGGATT
B10: AUGCAUC (DNA:RNA)
RNA: B1 RNA with G25A, A26U, G31C
DNA 1: CAATCTGAATTCCGGTCTCCC
DNA 2: TGGTGGCTACGACGGGATT
B11: UAGCACG (DNA:RNA)
RNA: B1 RNA with G25U, U30C
DNA 1: CAATCTGAATTCCGGTCTCCC
DNA 2: TGGTGGCTACGACGGGATT
B12: UACCACG (DNA:RNA)
RNA: B1 RNA with G25U, G27C, U30C
DNA 1: CAATCTGAATTCCGGTCTCCC
DNA 2: TGGTGGCTACGACGGGATT
B13: UAGCACC (DNA:RNA)
RNA: B1 RNA with G25U, U30C, G31C
DNA 1: CAATCTGAATTCCGGTCTCCC
DNA 2: TGGTGGCTACGACGGGATT
B14: UUGCACC (DNA:RNA)
RNA: B1 RNA with G25U, A26U, U30C, G31C
DNA 1: CAATCTGAATTCCGGTCTCCC
DNA 2: TGGTGGCTACGACGGGATT
B15: AUGCACC (DNA:RNA)
RNA: B1 RNA with G25A, A26U, U30C, G31C
DNA 1: CAATCTGAATTCCGGTCTCCC
DNA 2: TGGTGGCTACGACGGGATT
B16: AUCCACG (DNA:RNA)
RNA: B1 RNA with G25A, A26U, G27C, U30C
DNA 1: CAATCTGAATTCCGGTCTCCC
DNA 2: TGGTGGCTACGACGGGATT
B17: AUGCAUA (DNA:RNA)
RNA: B1 RNA with G25A, A26U, G31A
DNA 1: CAATCTGAATTCCGGTCTCCC
DNA 2: TGGTGGCTACGACGGGATT
B18: AUGCAUG (DNA:RNA)
RNA: B1 RNA with G25A, A26U
DNA 1: CAATCTGAATTCCGGTCTCCC
DNA 2: TGGTGGCTACGACGGGATT
B19: AUGCACG (DNA:RNA)
RNA: B1 RNA with G25A, A26U, U30C
DNA 1: CAATCTGAATTCCGGTCTCCC
DNA 2: TGGTGGCTACGACGGGATT
B20: UUGCAGA (DNA:RNA)
RNA: B1 RNA with G25U, A26U, U30G, G31A
DNA 1: CAATCTGAATTCCGGTCTCCC
DNA 2: TGGTGGCTACGACGGGATT
B21: UUGCACG (DNA:RNA)
RNA: B1 RNA with G25U, A26U, U30C
DNA 1: CAATCTGAATTCCGGTCTCCC
DNA 2: TGGTGGCTACGACGGGATT
B22: GUCCCAA (DNA:RNA)
RNA: B1 RNA with A26U, G27C, A29C, U30A, G31A
DNA 1: CAATCTGAATTCCGGTCTCCC
DNA 2: TGGTGGCTACGACGGGATT
B23: CAUUACG (DNA:RNA)
RNA: B9 RNA with C26A, A27U, G29A, U31G
DNA 1: CAATCTGAATTCCGGTCTCCC
DNA 2: TGGTGGCTACGACGGGATT
B24: UCACUCG (DNA:RNA)
RNA: B9 RNA with C25U, U28C, G29U, U31G
DNA 1: CAATCTGAATTCCGGTCTCCC
DNA 2: TGGTGGCTACGACGGGATT
B25: GUGCACG (DNA:RNA)
RNA: B1 RNA with A26U, U30C
DNA 1: CAATCTGAATTCCGGTCTCCC
DNA 2: TGGTGGCTACGACGGGATT
B26: ACGUGCG (DNA:RNA)
RNA: B9 RNA with C25A, A27G, U31G
DNA 1: CAATCTGAATTCCGGTCTCCC
DNA 2: TGGTGGCTACGACGGGATT
B27: GUGCACC (DNA:RNA)
RNA: B1 RNA with A26U, U30C, G31C
DNA 1: CAATCTGAATTCCGGTCTCCC
DNA 2: TGGTGGCTACGACGGGATT
B28: AGGUCUC (DNA:RNA)
RNA: B1 RNA with G25A, A26G, C28U, A29C, G31C
DNA 1: CAATCTGAATTCCGGTCTCCC
DNA 2: TGGTGGCTACGACGGGATT

Where a chain is given by its changes, count along the chain named. Whole data set: some 16,000 sequences, median “ka relative to ugcaugu” near 0.0091, cut for the highest 2% near 0.032. This excerpt belongs to a sample that is enriched for the highest values.

The test deals with T1, RBFOX1 RRM (Homo sapiens, UniProt Q9NWB1 109-208).
T1 sequence: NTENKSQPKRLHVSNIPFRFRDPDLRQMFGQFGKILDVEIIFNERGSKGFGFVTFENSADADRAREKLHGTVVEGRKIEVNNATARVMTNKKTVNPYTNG
Nature of the test: EMSA; HiTS-Eq, 1 nM pool, 10 min; buffer printed only for the single-RNA assays: 10 mM Tris pH 7.5, 150 mM NaCl, 3.4 mM EDTA, 0.001% NP-40, 30 C. The following applies: tags: His6 N-terminal (pET28a); label: 5' 32P. In outline: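 Purified RbFox RRM, wild type or mutant, was incubated for 10 min in 50 µL with 1 nM of a 5′-radiolabelled RNA pool carrying 7 randomized nucleotides, whose flanks were annealed to DNA oligonucleotides, over a series of increasing protein concentrations. Unbound RNA was resolved on 8% native PAGE, cut out, reverse-transcribed, barcoded by PCR and sequenced on an Illumina HiSeq 2500. Relative association constants were derived from changes in read counts for each RNA species versus the control reaction and normalised to the cognate motif.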
Background: Mobility shift assays separate free from complexed probe on a gel.
In the case of B1, the binding signal is 0.713 KA relative to UGCAUGU.

For the molecule B2, the binding signal was 0.018 KA relative to UGCAUGU. As to B3, the binding signal was 0.00895 KA relative to UGCAUGU. For B4, the binding signal was 0.0394 KA relative to UGCAUGU. For B5, the binding signal was 0.0147 KA relative to UGCAUGU.

Regarding B6, the binding signal is 0.0187 KA relative to UGCAUGU. Regarding B7, the binding signal is 0.00861 KA relative to UGCAUGU. On to B8, for which the binding signal is 0.00637 KA relative to UGCAUGU.

Turning to B9, the binding signal was 0.00802 KA relative to UGCAUGU. For the molecule B10, the binding signal is 0.015 KA relative to UGCAUGU. For B11, the binding signal was 0.0464 KA relative to UGCAUGU. B12: the binding signal was 0.00532 KA relative to UGCAUGU. Regarding B13, the binding signal was 0.0118 KA relative to UGCAUGU.

As for B14, the binding signal is 0.0149 KA relative to UGCAUGU. As for B15, the binding signal is 0.0115 KA relative to UGCAUGU. With B16, the binding signal was 0.0022 KA relative to UGCAUGU. As to B17, the binding signal is 0.00891 KA relative to UGCAUGU. As for B18, the binding signal was 0.911 KA relative to UGCAUGU. The same measure for B19: 0.361 KA relative to UGCAUGU; for B20: 0.018 KA relative to UGCAUGU. In the case of B21, the binding signal was 0.692 KA relative to UGCAUGU.

For B22, the binding signal was 0.00597 KA relative to UGCAUGU. To B23 belongs 0.00857 KA relative to UGCAUGU; to B24, 0.00518 KA relative to UGCAUGU. For the molecule B25, the binding signal was 0.62 KA relative to UGCAUGU.

As for B26, the binding signal is 0.0166 KA relative to UGCAUGU. As to B27, the binding signal was 0.0178 KA relative to UGCAUGU.

Turning to B28, the binding signal is 0.0131 KA relative to UGCAUGU.
